The list is not random: actives were taken first. Their share in the collection is about 20%.
Shiga inhibitor = A qHTS for Small Molecule Inhibitors of Shiga Toxin; Vero cells, Shiga toxin protein synthesis inhibition reporter; inhibition, % at 38.7 µM; 290,000 tested, 9.2% active; AID 2315, 2010; in the data active = inhibition mostly above about 28%, no sharp cut-off; inactive = mostly below about 43%
Pf growth 96h = Primary qHTS for delayed death inhibitors of the malarial parasite plastid, 96 hour incubation | Potency, µM (doses to about 28.7 µM), hits mostly inhibitors | P. falciparum luciferase reporter growth, 96 h | AID 504834, 2011 | 320,000 tested, 6.9% active
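Luminescence readout: decreased luciferase signal marks inhibited growth of reporter-expressing P. falciparum in infected red cells (2% hematocrit, 0.05% parasitemia final), exposed to compound two generations (96 h, 37 C, 5% CO2).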
Pf growth 48h = Primary qHTS for delayed death inhibitors of the malarial parasite plastid, 48 hour incubation. P. falciparum luciferase growth in erythrocytes, 48 h. Potency, µM (highest dose often 28.7 µM), usual class: inhibitors. 310,000 tested, 5.9% active
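In quantitative HTS format, infected erythrocytes bearing luciferase-reporter parasites were treated for a single generation at 37 C. Luminescence after adding detection reagent served as the growth measure.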
Cycloheximide cs = Cycloheximide Counterscreen for Small Molecule Inhibitors of Shiga Toxin. cell reporter, cycloheximide protein synthesis inhibition counterscreen. max response, %. 300,000 tested, 12% active. AID 2314, 2010; in the data active = max response mostly above about 13%, no sharp cut-off; inactive = mostly below about 14%; note: read at 38.3 µM for the half of the compounds with a filed dose
HCMV antiviral = qHTS Assay for inhibitors of the human cytomegalovirus (HCMV); HFF cells, HCMV-luciferase reporter, 72 h; hits give low values; activity change, negative = inhibition, % at 57.5 µM; 410,000 tested, 4.5% active; AID 1259415, 2018; in the data active = activity change below about -60%; inconclusive = no clear call, values can overlap the other calls; inactive = above about -39%
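Human foreskin fibroblasts infected with luciferase-reporter HCMV at MOI 1 PFU/cell, compounds at two doses. Luciferase measured 72 h post infection; normalized to buffer-only basal and Salinomycin (10uM) controls.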
Of the large screens only hits and unclear results are named; the others gave an inactive call. Unless noted, calls come from the whole dose curve; as a rule, active = well fitted inhibition curve with a large enough effect; inconclusive = small, poorly fitted or top-dose-only effect, or another doubt; inactive = no such curve, though single readings can be large or run the other way.

CCCN1CCc2cc(O)cc3c2[C@H]1Cc1ccc(O)c(O)c1-3	none (no result: Shiga inhibitor, Pf growth 96h, Pf growth 48h, Cycloheximide cs)
O=C(NC1CCC1)O[C@H]1CC[C@@]23CCCN2C(=O)CCC[C@H]3[C@H]1Cc1ccccc1	none (no result: Shiga inhibitor, Pf growth 96h, Pf growth 48h, Cycloheximide cs)
Cc1cc(/C=C(/C#N)c2nc3ccccc3[nH]2)c(C)n1-c1cc(C(=O)O)cc(C(=O)O)c1	none
O=C(NCc1ccccc1)c1c[nH]c2cc3c(cc2c1=O)OCCO3	Shiga inhibitor 30.2, Cycloheximide cs 36.8
COc1ccc(C(CCN2CCOCC2)c2c(O)cc(OC)cc2OC)cc1 (configuration not stated)	Pf growth 96h 3.29µM, Pf growth 48h 3.7µM
COc1cc(C(=O)Nc2ccc3oc(-c4ccc(C)c(Br)c4)nc3c2)cc(OC)c1OC	none (no result: Shiga inhibitor, Pf growth 96h, Pf growth 48h, Cycloheximide cs)
O=C(Nc1cccc(C2=NCCN2)c1)Nc1cccc(C2=NCCN2)c1	Pf growth 96h 1.2µM, Pf growth 48h 1.7µM, HCMV antiviral -81 (no result: Shiga inhibitor, Cycloheximide cs)
Clc1ccc(OCc2nnc(-c3ccccc3Br)o2)cc1	Cycloheximide cs 12
CCOC(=O)C(Cc1ccccc1)(Nc1ccccc1)C(O)c1ccc([N+](=O)[O-])cc1 (configuration not stated)	none (no result: Shiga inhibitor, Pf growth 96h, Pf growth 48h, Cycloheximide cs)
O=C(NCc1ccccn1)c1cc(-c2ccccc2)on1	Shiga inhibitor 141, Pf growth 96h inconclusive, Cycloheximide cs 36
C[C@H](CO)N1C[C@H](C)[C@@H](CN(C)CC2CC2)Oc2c(NS(=O)(=O)c3ccc(F)cc3)cccc2C1=O	none (no result: Shiga inhibitor, Pf growth 96h, Pf growth 48h, Cycloheximide cs)
Cc1cccc2cc(CN(Cc3ccccc3)C(=O)c3cccc(F)c3)c(Cl)nc12	Pf growth 96h inconclusive
COc1ccccc1Nc1c([N+](=O)[O-])cc(C)cc1[N+](=O)[O-]	Pf growth 96h 10µM, HCMV antiviral inconclusive
Nc1nc2ccccc2n1/N=C/c1ccc(Br)cc1	Shiga inhibitor 92.9, Pf growth 96h 10.4µM, Cycloheximide cs 42.6
O=C(Nc1nnc(Cc2ccccc2)s1)C1CCC1	Pf growth 96h 1.7µM, Pf growth 48h inconclusive
O=C(NCC1CCCN(C(=O)c2cccc(C(F)(F)F)c2)C1)c1ccc(F)cc1 (configuration not stated)	Pf growth 96h inconclusive, Cycloheximide cs 16.2
CCN(CC(=O)Nc1c(F)cccc1F)C(=O)CNC(=O)C1CCCCC1	none (no result: Shiga inhibitor, Cycloheximide cs)
COC(=O)c1cccc(NC(=O)C2CCN(S(=O)(=O)Cc3ccccc3)CC2)c1C	none (no result: Shiga inhibitor, Pf growth 96h, Pf growth 48h, Cycloheximide cs)
Cc1cccc(-c2nc(CCNC(=O)COc3ccccc3)cs2)c1	none (no result: Shiga inhibitor, Pf growth 96h, Pf growth 48h, Cycloheximide cs)
COc1cc(OC)cc(-c2oc(=O)c3cc(OC)c(OC)cc3c2C(F)(F)F)c1	none (no result: Shiga inhibitor, Pf growth 96h, Pf growth 48h, Cycloheximide cs)
CCC1CCCCN1C(=O)Nc1cc(Cl)ccc1OC (configuration not stated)	Pf growth 96h inconclusive
O=C(C1COc2ccccc2O1)N1CCc2ccccc2C1 (configuration not stated)	Shiga inhibitor 59.7, Pf growth 96h inconclusive, Cycloheximide cs 28.6
CC(C)c1ccc(C2C3=C(COC3=O)Nc3cc4c(cc32)OCO4)cc1 (configuration not stated)	Pf growth 96h inconclusive, HCMV antiviral -88
N#C/C(=C/c1ccccc1[N+](=O)[O-])c1nnc2n1CCCCC2	HCMV antiviral -60
CCC(C)(C)NC(=O)C(c1ccc(OC)cc1)N(Cc1ccc(OC)cc1)C(=O)CCC(=O)Nc1cc(C)on1 (configuration not stated)	Pf growth 48h inconclusive
CCOC(=O)c1c(NC(=O)COC(=O)c2nc(Cl)ccc2Cl)sc2c1CCC2	Pf growth 96h inconclusive, HCMV antiviral -61
CCOC(=O)c1cccn1C1C(=O)N(Cc2ccc(Cl)nc2)c2c(F)cccc21 (configuration not stated)	none (no result: Shiga inhibitor, Pf growth 96h, Pf growth 48h, Cycloheximide cs)
O=C(C[n+]1cc(-c2ccccc2)n2c1CCC2)N1c2ccccc2Sc2ccccc21	Pf growth 96h inconclusive, Pf growth 48h 4.1µM
Cc1ccc(C)c(C(C)NC(=S)NCc2ccc(F)cc2)c1 (configuration not stated)	Pf growth 48h 3.3µM
CCOc1ccccc1NS(=O)(=O)c1cn(C)nc1C	none
O=C(Nc1cnc2ccccn2c1=O)c1ccc(Cl)cc1Cl	Shiga inhibitor 96, Cycloheximide cs 44
O=C(COC(=O)c1cccnc1SCC(=O)NCc1ccccc1)NCc1ccccc1	none (no result: Pf growth 96h)
C=CCNC(=S)N/N=C/c1ccc(C(F)(F)F)cc1	Pf growth 96h inconclusive, Pf growth 48h inconclusive, HCMV antiviral -86.1
CCC(=O)N1CCN(c2ccccc2NC(=O)c2ccc(OC)c(Cl)c2)CC1	Pf growth 96h 7.38µM (no result: Pf growth 48h)
Nc1nnc(CSCc2ccc(Cl)cc2)s1	none
COCC(C)NC(=O)CSc1ncnc2sc(-c3ccccc3)cc12 (configuration not stated)	none
Cc1cc(NC(=O)c2cc([N+](=O)[O-])cc([N+](=O)[O-])c2C)no1	Pf growth 96h inconclusive
CCCn1c(N2CCN(C(=O)Nc3ccc(Cl)cc3)CC2)nc2ccccc21	Pf growth 48h inconclusive
COc1ccc(C(CC(=O)N2CCOCC2)c2c(O)cc(OC)cc2OC)cc1 (configuration not stated)	none
CCCN1Cc2cccc(C(=O)Nc3cc(Cl)ccc3C)c2C1=O	none (no result: Shiga inhibitor, Pf growth 96h, Pf growth 48h, Cycloheximide cs)
Fc1ccc(CSc2nc3ncc(Br)cc3[nH]2)cc1	Pf growth 96h 9.3µM (no result: Pf growth 48h)
O=C(NCCC1CCCCN1S(=O)(=O)c1cccs1)C(=O)Nc1cccc(F)c1 (configuration not stated)	Pf growth 48h inconclusive (no result: Shiga inhibitor, Cycloheximide cs)
Cn1cnnc1SCC(=O)c1c(N)n(Cc2ccccc2)c(=O)n(C)c1=O	Pf growth 96h inconclusive, Pf growth 48h inconclusive, HCMV antiviral -64
COCCn1c(SCC(=O)c2cccc(OC)c2)nnc1-c1ccco1	Pf growth 96h 13µM
CC(C)Oc1cc(-n2c(=S)[nH]c3ccccc3c2=O)c(Cl)cc1Cl	Pf growth 96h 4.7µM, Pf growth 48h 5.9µM
Oc1ccc2ccccc2c1CNc1ccccn1	HCMV antiviral inconclusive
Cc1ccc(-n2c(-c3ccccc3)c[nH]c2=S)cc1	HCMV antiviral -74.0
Cc1ccccc1S(=O)(=O)N[C@H]1CC[C@@]23CCCN2C(=O)CCC[C@H]3[C@H]1Cc1ccccc1	none (no result: Shiga inhibitor, Pf growth 96h, Pf growth 48h, Cycloheximide cs)
Cc1ccc(S(=O)(=O)Nc2ccccc2C(C(=O)OC(C)(C)C)C(=O)OC(C)(C)C)cc1	none (no result: Shiga inhibitor, Pf growth 96h, Pf growth 48h, Cycloheximide cs)
CCOC(=O)c1cc(C(=O)Nc2cccc(C)c2)nn1C	Shiga inhibitor 154.5, Cycloheximide cs 40.4
O=C(Nc1ccn(Cc2ccc(Cl)cc2)n1)c1ccccc1	Shiga inhibitor 90.4, Cycloheximide cs 20.6
O=C(c1ccoc1)N1CCC(CO)(CCc2ccccc2)CC1	Pf growth 96h 11.7µM
